Screening data as filed in PubChem BioAssay.
An excerpt weighted towards active compounds, which were near 3.1% of everything screened.
p53null 39C kill: selectivity test: cytotoxicity in p53 null cells, nonpermissive temperature. H1299 p53-null (neo) cells, 39C, ATPlite viability, 24 h. Potency, µM (highest dose often 46.1 µM), hits mostly cytotoxic. 55,000 compounds, 0.97% hits. AID 904; further: nearly all actives have a fitted effect of over 50% in size
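Following overnight plating at 37C (600 cells/well), H1299-neo or H1299-p53A138V cells are dosed up to 46 uM. Incubation lasts 24 hr at 39C before ATP detection.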
p53null 32C kill: selectivity test: cytotoxicity in p53 null cells, permissive temperature. AID 903. Potency, µM (series often up to 46.1 µM), hits mostly cytotoxic. 55,000 compounds, 0.62% hits. H1299-neo p53 null cells, ATP luminescence, 24 h, 32C; further: nearly all actives have a fitted effect of over 55% in size
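Overnight 37C seeding (600 cells/well) of H1299-neo preceded a 24 hr, 32C exposure to compounds up to 46 uM. ATP levels, read by luminescence after 20 min at RT, indicated surviving cells.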
S16 viability: toxic to S16 Pmp22-F2sN Schwann cells. S16 Pmp22-F2sN Schwann cells viability, CellTiter-Glo, 24 h. Potency, µM (doses to about 57.5 µM), actives largely listed as cytotoxic. 43,000 compounds, 0.48% hits; further: nearly all actives have a fitted effect of over 65% in size
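Used to flag compounds lowering reporter output through toxicity, this quantitative HTS measures ATP-based CellTiter-Glo luminescence in S16 Pmp22-F2sN Schwann cells after 24 h compound exposure at 37C.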
pS6 MEF inh: inhibitors of mTORC1 signaling in Tsc2-/- p53-/- MEF cells; Tsc2-/- p53-/- MEF, phospho-rpS6 immunofluorescence/PI, 24 h; Potency, µM (titrated, usually from 38.3 µM), hits mostly inhibitors; 44,000 compounds, 0.78% hits; further: nearly all actives have a fitted effect of over 50% in size
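Immunofluorescence of rpS6 phosphorylation in Tsc2-/-, p53-/- MEFs after 24 h compound exposure, normalized to propidium iodide signal. Activity is expressed as % positive cells, thresholded with 7.5 nM rapamycin.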
PMP22 txn prim: PMP22 gene transcription modulation. S16 Pmp22-F2sN Schwann cells, FLuc/NLuc coincidence luminescence, 24 h. Potency, µM (titrated, usually from 57.5 µM), actives largely listed as inhibitors. 43,000 compounds, 2% hits; active means clear falling dose curves in both reporters; inconclusive means both reporters move, but less clearly or upward; inactive means either reporter flat; the % is the NLuc reporter signal
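S16 Schwann cells carrying FLuc/NLuc coincidence reporter in the Pmp22 3' UTR treated with compound 24 h at 37C; FLuc then NLuc luminescence read sequentially by dual-luciferase reagents.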
SKOV3 invasion: inhibitors of ovarian cancer cell adhesion and invasion in omental model. SKOV3ip1-GFP adhesion/invasion on 3D omental model, fluorescence. Potency, µM (highest dose often 45.8 µM), most hits filed as inhibitors. 46,000 compounds, 0.1% hits; further: nearly all actives have a fitted effect of over 65% in size
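qHTS, 4-pt dose (0.36-46 umol/L); SKOV3ip1-GFP, 1,200 cells/well, no FBS; primary omental fibroblast/mesothelial co-culture 48 h pre-grown; 2 h RT + 16 h 37 C; PBS wash, 4% PFA; GFP count 488/509 nm.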
NLuc saturating: NanoLuc enzyme inhibition artifact for PMP22 screen | Secreted NLuc enzyme (filtered S16 cell medium), Nano-Glo luminescence | Potency, µM (highest dose often 57.5 µM), hits mostly inhibitors | 690 compounds, 4% hits | AID 1508638 | shares compounds with PMP22 txn prim
NLuc Km counter: inhibits NanoLuc under Km conditions, PMP22 counter-screen | shares compounds with PMP22 txn prim | secreted NLuc enzyme, coelenterazine luminescence, Km conditions | Potency, µM (titrated, usually from 57.5 µM), most hits filed as inhibitors | 690 compounds, 5% hits | AID 1508639
FLuc counter: counter-screen for PMP22 expression modulators: firefly luciferase inhibition | shares compounds with PMP22 txn prim | purified P. pyralis FLuc, luminescence, 10 min | Potency, µM (titrated, usually from 57.5 µM), most hits filed as inhibitors | 690 tested, under 10 active
Target sequence (P08659 whole entry, looked up): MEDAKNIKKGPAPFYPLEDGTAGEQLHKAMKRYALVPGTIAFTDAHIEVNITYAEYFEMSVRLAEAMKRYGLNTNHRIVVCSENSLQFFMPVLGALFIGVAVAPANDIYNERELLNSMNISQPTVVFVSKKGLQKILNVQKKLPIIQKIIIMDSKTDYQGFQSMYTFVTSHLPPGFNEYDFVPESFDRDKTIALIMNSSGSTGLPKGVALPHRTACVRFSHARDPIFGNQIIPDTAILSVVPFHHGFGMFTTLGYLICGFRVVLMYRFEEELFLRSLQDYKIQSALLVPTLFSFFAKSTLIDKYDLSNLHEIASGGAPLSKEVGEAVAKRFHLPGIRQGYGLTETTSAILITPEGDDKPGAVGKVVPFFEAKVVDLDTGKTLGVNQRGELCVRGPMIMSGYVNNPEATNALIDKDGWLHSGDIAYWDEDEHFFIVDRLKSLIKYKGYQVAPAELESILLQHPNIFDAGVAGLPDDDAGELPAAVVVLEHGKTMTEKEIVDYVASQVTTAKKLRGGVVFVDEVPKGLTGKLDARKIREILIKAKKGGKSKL
S16 F2sN tox cnf: confirmation of cytotoxicity in S16 Pmp22-F2sN Schwann cells (luciferase reporters placed in the Pmp22 gene). shares compounds with PMP22 txn prim. Potency, µM (titrated, usually from 57.5 µM), usual class: cytotoxic. 690 compounds, 7% hits. S16 Schwann cells viability, CellTiter-Glo ATP luminescence, 24 h
PMP22 txn cnf: confirmation of modulators of PMP22 gene transcription in S16 cells. shares compounds with PMP22 txn prim. S16 Schwann cells Pmp22-F2sN, dual luciferase, 24 h. Potency, µM (titrated, usually from 57.5 µM), actives largely listed as inhibitors. 690 compounds, 22% hits; active means clear falling dose curves in both reporters; inconclusive means both reporters move, but less clearly or upward; inactive means either reporter flat; the % is the FLuc reporter signal
PMP22 prot conf: rat PMP22 protein level modulation, confirmatory | shares compounds with PMP22 txn prim | S16 Schwann cells Pmp22-HiBiT, luminescence, 48 h | Potency, µM (doses to about 27.9 µM), hits mostly inhibitors | 95 tested, under 10 active | AID 1508647
Target sequence (P25094 whole entry, looked up): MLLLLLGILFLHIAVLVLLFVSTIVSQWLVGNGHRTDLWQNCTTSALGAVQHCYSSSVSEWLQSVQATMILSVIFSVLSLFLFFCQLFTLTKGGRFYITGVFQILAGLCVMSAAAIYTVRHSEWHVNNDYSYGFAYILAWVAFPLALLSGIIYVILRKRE
Hits are given with their value; – = inactive; ? = inconclusive; · = not tested or not shown. Unless noted, the call rests on the fitted dose curve; in most records, active means well fitted curve in the direction sought with a large enough effect; inconclusive means small, poorly fitted or top-dose-only effect, or another doubt; inactive means no such curve, though single readings can be large; an effect the other way counts as inactive or inconclusive.

SMILES	p53null 39C kill	p53null 32C kill	S16 viability	pS6 MEF inh	PMP22 txn prim	SKOV3 invasion	NLuc saturating	NLuc Km counter	FLuc counter	S16 F2sN tox cnf	PMP22 txn cnf	others
COc1ccc(NC(=O)c2ccc3c(c2)c(C)c(C)n3Cc2ccc(F)cc2)cc1	?	–	–	?	15µM	–	–	–	–	–	–
Cc1ccc(CNC(=O)c2ccc(Cn3c(=O)c4ccccc4n(CC(=O)Nc4c(C)cc(C)cc4C)c3=O)cc2)cc1	?	?	?	–	16µM	–	–	–	–	?	7.89µM	PMP22 prot conf=?
COc1ccccc1NC(=O)Cn1nnc(C(=O)NCc2cccs2)c1N	–	–	–	–	1.2µM	–	–	–	–	–	?
NC(=O)c1cnc(-c2ccc(C3(N)CCC3)cc2)c(-c2ccccc2)c1	·	·	·	·	·	–	·	·	·	·	·
CCOc1ccccc1CNCc1c(C(=O)O)n(Cc2ccccc2)c2cc(OC)ccc12	?	–	–	–	–	–	·	·	·	·	·
Cc1ccc(CNC(=O)C(=O)NCC(c2ccco2)S(=O)(=O)c2cccs2)cc1 (stereo unspecified)	–	–	–	–	–	–	·	·	·	·	·
COc1cc(C2CC(=O)Nc3cc4c(cc32)OCCO4)cc(Br)c1OC (stereo unspecified)	–	–	?	?	0.669µM	–	–	–	–	–	?
COC(=O)c1ccccc1NC(=O)CCS(=O)(=O)c1nc(-c2ccc3c(c2)OCO3)cc(C(F)(F)F)n1	?	–	–	–	14.1µM	–	–	–	–	–	19.3µM
CCOC(=O)c1ccc(NC(=O)Nc2ccc3c(c2)OCCO3)cc1	–	–	·	·	·	·	·	·	·	·	·
CCC(=O)N1CCc2cc(S(=O)(=O)CCC(=O)Nc3ccc(Cl)c(C(F)(F)F)c3)ccc21	–	–	–	–	11µM	–	–	–	–	–	18µM	PMP22 prot conf=?
COCCCn1c(=N)c(C(=O)NC2CCCC2)cc2c(=O)n3cccc(C)c3nc21	–	–	–	–	?	–	–	–	–	–	?
CCCCCN=C(N)NN=Cc1c[nH]c2ccc(OC)cc12	·	·	·	·	·	–	·	·	·	·	·
O=C(c1ccc(F)c(F)c1Nc1ccc(I)cc1F)N1CC(O)([C@H]2CCCCN2)C1	·	·	·	·	·	–	·	·	·	·	·
COc1ccc(CCNC(=O)c2ccc(Cn3c(=O)c4ccccc4n(Cc4cccc(Cl)c4)c3=O)cc2)cc1OC	–	–	–	–	?	–	–	–	–	–	–
CCc1cc(C(C)=NOCc2ccc(C3CCCCC3)c(C(F)(F)F)c2)ccc1CN1CC(C(=O)O)C1	·	·	·	·	·	–	·	·	·	·	·
COc1ccc(C(C(=O)NCc2ccccc2)N(C(=O)Cn2nnc3ccccc32)c2ccc(F)cc2)cc1 (stereo unspecified)	–	–	–	–	11.3µM	–	–	–	–	–	–
CC(=O)Nc1ccc(-c2nnc3n(CC(C)C)c(=O)c4ccccc4n23)cc1	–	–	–	–	?	–	?	–	–	–	–
O=C(CCS(=O)(=O)c1nc(-c2cccs2)cc(C(F)(F)F)n1)Nc1ccc(OC(F)(F)F)cc1	?	–	?	–	?	–	–	?	–	?	9.14µM	PMP22 prot conf=?
COc1ccc(NC(=O)CSc2nnc(-c3ccc(C)cc3)o2)cc1	–	–	–	–	–	–	·	·	·	·	·
CCS(=O)(=O)c1ncc(Cl)c(C(=O)NCc2ccccc2)n1	–	?	?	2.61µM	8.43µM	10µM	–	–	–	15.3µM	6.9µM
O=C(NC1CCN(Cc2ccccc2)CC1)c1ccc(Cn2c(=O)c3ccccc3n(Cc3ccc(Cl)cc3)c2=O)cc1	–	–	–	–	12.1µM	–	–	–	–	12.2µM	10.9µM
CCOC(=O)c1c(C)[nH]c(CCC(=O)NCCCN2CCN(c3cc(Cl)ccc3C)CC2)c1C	–	–	?	?	15µM	?	–	–	–	?	?
CCN(CCO)CCCOc1ccc2c(Nc3cc(CC(=O)Nc4cccc(F)c4)[nH]n3)ncnc2c1	·	·	·	·	·	–	·	·	·	·	·
C[C@H](CCC(=O)O)[C@H]1CC[C@H]2[C@H]3[C@@H](CC[C@]12C)[C@@]1(C)CC[C@@H](O)C[C@H]1C[C@@H]3O	·	·	·	·	·	–	·	·	·	·	·
CCCCNc1nc2c(S(=O)(=O)c3ccc(Cl)cc3)nnn2c2ccsc12	–	–	–	–	20µM	–	–	?	–	–	–
SMILES	p53null 39C kill	p53null 32C kill	S16 viability	pS6 MEF inh	PMP22 txn prim	SKOV3 invasion	NLuc saturating	NLuc Km counter	FLuc counter	S16 F2sN tox cnf	PMP22 txn cnf	others
Cc1ccc(NC(=O)CSc2nc3ccccc3nc2Cc2ccccc2)c(C)c1	–	–	–	–	9.5µM	–	–	–	–	–	?
Nc1ccccc1NC(=O)c1ccc(CNc2nccc(-c3cccnc3)n2)cc1	·	·	·	·	·	–	·	·	·	·	·
COc1ccc(OCc2ccc(-c3nc(C#N)c(N4CCC(C)CC4)o3)o2)cc1	–	–	–	–	6.7µM	–	–	–	–	–	–
Cc1ccc(O)c(NC(=O)CCS(=O)(=O)c2nc(-c3cccs3)cc(C(F)(F)F)n2)c1	–	–	?	?	?	?	·	·	·	·	·
Cc1ccc(CN2CCNCC2)cc1NC(=O)CNc1ccc(F)c(F)c1	·	·	·	·	·	–	·	·	·	·	·
CCOc1ccccc1NS(=O)(=O)c1ccc(-c2cnc(C3CC3)o2)cc1	?	–	–	?	?	–	·	·	·	·	·
COc1ccc(OC)c(NC(=O)Cn2c(=O)c3cccn3c3ccccc32)c1	–	–	–	–	?	–	?	?	–	–	–
